Bioassay records from PubChem.
Compounds with a hit are over-represented: about 5.9% of the library has one in this group of screens.
RORg inh: ROR gamma (mouse) transcription inhibition. P51450. 310,000 compounds, 5.4% hits. Potency, µM (doses to about 53.6 µM), without a hit: at the top dose activity change, negative = inhibition, most hits filed as inhibitors. Drosophila S2 Gal4-RORgamma UAS-luciferase reporter, 20 h; further: on the % scale 0 is the no-effect control and ±100 the full control effect; nearly all actives have a fitted effect of over 60% in size
Target sequence (P51450 whole entry, looked up, the tested form may be a part): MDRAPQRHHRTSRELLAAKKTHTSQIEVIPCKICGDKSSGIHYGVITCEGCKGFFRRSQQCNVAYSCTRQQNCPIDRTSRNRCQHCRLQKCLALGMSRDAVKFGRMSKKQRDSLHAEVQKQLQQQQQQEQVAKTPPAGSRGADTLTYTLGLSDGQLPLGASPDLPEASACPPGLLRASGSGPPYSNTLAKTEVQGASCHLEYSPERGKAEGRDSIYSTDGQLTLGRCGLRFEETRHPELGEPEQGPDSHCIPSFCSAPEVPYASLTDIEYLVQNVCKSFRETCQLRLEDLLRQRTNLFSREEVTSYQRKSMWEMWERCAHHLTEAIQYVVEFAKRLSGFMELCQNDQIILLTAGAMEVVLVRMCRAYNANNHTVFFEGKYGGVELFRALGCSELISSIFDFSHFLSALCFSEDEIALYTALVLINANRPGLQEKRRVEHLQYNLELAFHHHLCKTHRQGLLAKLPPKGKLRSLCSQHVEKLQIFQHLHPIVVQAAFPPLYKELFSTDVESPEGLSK
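Luminescence from a UAS-regulated Photinus luciferase reporter in stably transfected Drosophila Schneider cells is measured; decreased signal marks ROR gamma inhibition. Fusion expression is induced by 700 uM copper sulfate for 20 hr.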
GLP-1R agonist: activates the human GLP-1 receptor; 380,000 compounds, 0.007% hits; HEK293 GLP-1R CRE-luciferase, luminescence, 4-6 h; cells express a hypersensitive GLP-1R form; Potency, µM (highest dose often 45.6 µM), for the others: top-dose activation, hits mostly activators; further: % of control where 0% means no effect
HEK293 tox: cytotoxicity counter-screen for GLP-1 receptor inverse agonists; 410,000 compounds, 0.13% hits; Potency, µM (doses to about 38.3 µM), inactives show at the top dose activity change, negative = inhibition, usual class: inhibitors; AID 624418; HEK293 cAMP-luciferase reporter cells, luminescence, 24 h;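 further: loss of luciferase light is scored as toxicity; on the % scale 0 is the no-effect control and ±100 the full control effect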
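Compound-treated cells are incubated 24 hr at 37 deg C under 5% CO2 after a 12 hour attachment period, then luciferase detection reagent is added and luminescence is measured following 12 min at room temperature; lowered signal indicates toxicity.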
Gal4-VP16 FLuc: inhibits Gal4-VP16 luciferase reporter, ROR gamma counter-screen. Drosophila S2 Gal4-VP16 UAS-luciferase, luminescence, 20 h. Potency, µM (titrated, usually from 53.6 µM), for the others: top-dose activity, negative = inhibition, actives largely listed as inhibitors. 310,000 compounds, 3.5% hits;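 further: Gal4-VP16 expression switched on by copper sulfate through the metallothionein promoter; on the % scale 0 is the no-effect control and ±100 the full control effect; nearly all actives have a fitted effect of over 50% in size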
GLP1R inv ag: GLP-1 receptor (human) inverse agonism; P43220; HEK293 GLP-1R CRE-luciferase, luminescence, 24 h; GLP-1R form is constitutively active; Potency, µM (doses to about 38.3 µM), inactives show at the top dose activity change, negative = inhibition, most hits filed as inhibitors; 410,000 compounds, 1.6% hits; further: on the % scale 0 is the no-effect control and ±100 the full control effect; nearly all actives have a fitted effect of over 55% in size
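Assay principle: reduced luminescence from a cAMP-responsive reporter in HEK293 cells co-expressing a constitutively active GLP-1R. Conditions: 24 hr compound incubation, 37 deg C, 5% CO2.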
* marks the source's active call; other numbers are inactive results; ? = inconclusive; / = no result given; [ ] = dose if it differs, or a comment. The call rests on the fitted dose curve; in most records, active means well fitted curve in the direction sought with a large enough effect; inconclusive means small, poorly fitted or top-dose-only effect, or another doubt; inactive means no such curve, though single readings can be large; an effect the other way counts as inactive or inconclusive. Potency means the concentration at half of the fitted maximal effect.

SMILES	RORg inh	GLP-1R agonist	HEK293 tox	Gal4-VP16 FLuc	GLP1R inv ag
Cc1c(-c2ccccc2)sc2nc[nH]c(=S)c12	0.5µM*	0%	9%[7.66 µM]	1µM*	15%[7.66 µM]
CC(=O)OCC(NC(=O)C(C)NC(=O)OC(C)(C)C)C1OC(n2cc(F)c(=O)[nH]c2=O)C(OC(C)=O)C1OC(C)=O (stereo unspecified)	-11%	/	/	-6%	/
O=C(N/N=C1/CC(c2ccccc2)Oc2ccccc21)C1CC1 (stereo unspecified)	11µM*	-2%	-1%	-15%	0%
CCCCCCCCCn1ccc(=N)cc1	?	-2%	?	1.6µM*	?
Cc1sc2ncnc(N3CCC(C(=O)N(C)CC(=O)Nc4ccc(Cl)c(C(F)(F)F)c4)CC3)c2c1C	/	11%	?	/	2.5µM*
N#Cc1cccc(-c2nc(NCCN3CCOCC3)c3ccccc3n2)c1	-19%	/	/	-15%	/
Cc1ccccc1NC(=O)c1ccc([N+](=O)[O-])o1	-23%	-1%	-12%	-14%	40%
Cc1ccccc1NC(=O)CN1CCc2ccccc2C1	11%	6%	-5%	3%	?
COc1ncc2nc(-c3ccccc3)c(=O)n(C[C@H]3CCCO3)c2n1	-16%	/	/	-1%	/
CCC1C/C(=C\c2cccnc2)C(=O)/C(=C/c2cccnc2)C1 (stereo unspecified)	5.6µM*	-42%	?	1.8µM*	3.5µM*
CCOc1ccccc1NC(=O)CSc1nc2ccccc2nc1N1CCCC1	7%	-1%	3%	-1%	?
CCCCc1nn2c(=O)cc(COC(=O)c3ccco3)nc2s1	/	/	-3%	/	2%
CCOc1ccc2nc(NC(=O)CSC3=NCCS3)sc2c1	14µM*	0%	-9%	-18%	19%
COc1ccc(-c2ccc(C3C4C=CCC(C)C4C(=O)N3Cc3ccccc3)c(F)c2)cc1 (stereo unspecified)	15%	/	/	-3%	/
COc1ccc(NC(=O)[C@H]2O[C@@H]3OC(C)(C)O[C@@H]3[C@H]3OC(C)(C)O[C@H]32)c(OC)c1	/	/	-14%	/	0%
CN(C)c1ccc(/C=N/n2c(COc3ccccc3)n[nH]c2=S)cc1	3.2µM*	2%	6%[1.53 µM]	4µM*	1%
COc1ccc(CC(=O)n2c(CC#N)nc3ccccc32)cc1OC	11µM*	9%	-5%	?	9%
CCOc1ccc(NC(=S)NC(=O)c2c(Br)cnn2C)c([N+](=O)[O-])c1	?	-1%	5%	-1%	-4%
CCN(CC)C(=O)/C(C#N)=C/c1cc(O)c(O)c([N+](=O)[O-])c1	14%[10 µM]	0%	/	-4%	/
C=CC[C@@H]1C=C[C@@H](O/N=C\C[C@@H]2C=C[C@H](OC(C)=O)[C@H](COC(C)=O)O2)[C@@H](CO)O1	18%[10 µM]	/	/	4%[10 µM]	/
Cc1ccccc1-n1c(=O)n(Cc2ccccc2)c(=O)c2[nH]cnc21	0.28µM*	11%	0%	13%	147%
C=CCn1c(CCSCc2ccc(OC)c(C)c2)n[nH]c1=S	2.5µM*	4%	-45%	-16%	-11%
CC(=O)n1cc(/C=N/NC(=O)c2ccc([N+](=O)[O-])cc2)c2ccccc21	3.5µM*	1%	-5%	?	13%
Cc1cc(C)cc(NC(=S)NCCN(C2CCCCC2)C2CCCC2)c1	4.5µM*	-3%	?	0%[10 µM]	?
COc1cc(OC)cc(-c2nnc3n2N=C(c2ccc(OC)cc2OC)CS3)c1	?	/	/	-3%	/
SMILES	RORg inh	GLP-1R agonist	HEK293 tox	Gal4-VP16 FLuc	GLP1R inv ag
CCc1ccccc1NC(=S)NCCSc1ccc(Cl)cc1	1.1µM*	11%	?	7.1µM*	7.1µM*
O=C(Nc1cccc(Cl)c1)c1ccc(F)c(S(=O)(=O)NCc2cccs2)c1	15%	16%	?	20µM*	?
Cc1ccc(Oc2ncccc2/C=N/OCc2ccc(Cl)c(Cl)c2)cc1	1%	-8%	0%	-6%	10µM*
NC(=O)N/N=C/c1cn(-c2ccccc2)nc1-c1ccccc1	-17%	15%	-4%	?	50%
COc1ccc(/C=C(/C(=O)NCc2ccccc2)c2ccccc2)cc1	-1%	1%	-15%	-13%	25µM*
COc1ccc(C[C@H]2COC(=O)[C@@H]2Cc2ccc(OC3OC(CO)C(O)C(O)C3O)c(OC)c2)cc1OC (stereo partly specified)	?	10%	2%	-17%	19%
C=C[C@@]1(C)CC[C@H]2C(=CC[C@@H]3[C@]2(C)CCC[C@@]3(C)C(=O)O)C1	-68%	/	/	0%	/
CCCCC/C=C\C/C=C\C/C=C\CCCCCCC(=O)NCC(=O)O	15%	/	/	8%	/
CC(C)CCn1c(=S)[nH]c2ncccc2c1=O	5µM*	-13%	-5%	-28%	5%
O=C(CC(c1ccco1)S(=O)(=O)c1ccccc1)c1ccc(F)cc1 (stereo unspecified)	2.5µM*	0%	10%	11µM*	22%
COc1ccc2c(c1)c(CCNNC(=O)C(C)(C)C)c(C)n2C(=O)c1ccc(Cl)cc1	/	5%	?	/	10µM*
Cc1cc(C)nc(-n2nc(C)cc2NC(=O)CN2CCCC(C)C2)n1 (stereo unspecified)	0.71µM*	25%	-1%	5.6µM*	-1%
Cc1ccccc1N(CC(=O)NC1CCCCC1)C(=O)CCC(=O)Nc1nccs1	32%	20%	-2%	2%	0%
O=C(N/N=C/c1cccs1)c1n[nH]c2c1CCCC2	5µM*	-2%	-34%	7.9µM*	3.2µM*
CNC(=O)c1cc(Oc2ccc(NC(=O)Nc3ccc(Cl)c(C(F)(F)F)c3)cc2)ccn1	?	-3%	-32%	8.9µM*	?
Cc1cc(C(=O)CSc2nncs2)c(C)n1Cc1ccco1	-31%	1%	4%	?	?
CC(C)c1ccc(OCC(O)CN2CCN(c3ccccc3)CC2)cc1 (stereo unspecified)	-38%	8%	?	-19%	10µM*
CCc1nnc(N/N=C/c2c(C)[nH]c3ccccc23)n1N	?	-5%	1%	-7%[10 µM]	18%
Cc1ccc(C(=O)Nc2nccs2)s1	-6%	7%	-6%	-11%	37%
O=C(N/N=C/c1cccc(O)c1)NC1CCCCC1	?	12%	-4%[7.66 µM]	-18%	-7%[7.66 µM]
CCNc1ncc2nc(-c3cc(F)cc(F)c3)c(=O)n(Cc3cccs3)c2n1	-3%	/	/	-2%	/
C/C(CCN1CCCc2nc(C)c(C)cc21)=N\OC[C@@H](O)[C@@H]1O[C@@H]2OC(C)(C)O[C@@H]2[C@H]1O	7%[10 µM]	/	/	1%[10 µM]	/
CCOC(=O)c1cccc(NC(=O)c2cc(C)nc3c2c(C)nn3-c2ccc(C)cc2)c1	/	/	4%	/	?
